GCN5L2 inh – inhibitors of human GCN5L2 histone acetyltransferase. Q92830. GCN5L2 HAT assay, ThioGlo1 CoA-SH fluorescence. Potency, µM (series often up to 58.9 µM), usual class: inhibitors. 0.21% of 390,000 active. AID 504327
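qHTS, 1536-well. 20nM enzyme, pH 7.5 HEPES/EDTA/Tween-20 buffer; 15 min compound preinc., RT. Start: 75uM H3(1-25), 70uM AcCoA, 50uM ThioGlo1. Read Ex340/Em540 at t=0 (autofluorescence flag) and t=20 min.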
GLS inhibitor – inhibitors of human glutaminase (GLS) | O94925 | GLS enzymatic activity, qHTS titration | Potency, µM (titrated, usually from 45.5 µM), hits mostly inhibitors | 0.21% of 410,000 active
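Assay buffer: 45 mM KH2PO4 pH 8.2, 0.02% Tween-20. hKGA acts on L-glutamine (1 mM solution added); product glutamate is reported by an oxidase/peroxidase Amplex Red coupling, with fluorescence taken at baseline and 30 min.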
Sfp inh – blocks B. subtilis Sfp PPTase activity; AID 1490; Potency, µM, most hits filed as inhibitors; Biochemical Sfp PPTase activity, qHTS; 3.5% of 310,000 active; Q9F4F7;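 also: the enzyme is Sfp with the accession as filed and its product quenches rhodamine fluorescence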
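Reaction rates are the 30-min fluorescence difference (ex 525, em 598 nm) in wells containing 15 nM Sfp, 5 uM rhodamine-CoA and 12.5 uM BHQ-2-YbbR at pH 7.6 with 10 mM MgCl2.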
TrxR1 substrate – is turned over as a substrate by rat TrxR1; AID 588456; O89049; purified TrxR1 substrate turnover, NADPH consumption readout; Potency, µM (titrated, usually from 114 µM); 0.01% of 390,000 active; also: nearly all actives have a fitted effect of over 50% in size
Target sequence (O89049 whole entry, looked up): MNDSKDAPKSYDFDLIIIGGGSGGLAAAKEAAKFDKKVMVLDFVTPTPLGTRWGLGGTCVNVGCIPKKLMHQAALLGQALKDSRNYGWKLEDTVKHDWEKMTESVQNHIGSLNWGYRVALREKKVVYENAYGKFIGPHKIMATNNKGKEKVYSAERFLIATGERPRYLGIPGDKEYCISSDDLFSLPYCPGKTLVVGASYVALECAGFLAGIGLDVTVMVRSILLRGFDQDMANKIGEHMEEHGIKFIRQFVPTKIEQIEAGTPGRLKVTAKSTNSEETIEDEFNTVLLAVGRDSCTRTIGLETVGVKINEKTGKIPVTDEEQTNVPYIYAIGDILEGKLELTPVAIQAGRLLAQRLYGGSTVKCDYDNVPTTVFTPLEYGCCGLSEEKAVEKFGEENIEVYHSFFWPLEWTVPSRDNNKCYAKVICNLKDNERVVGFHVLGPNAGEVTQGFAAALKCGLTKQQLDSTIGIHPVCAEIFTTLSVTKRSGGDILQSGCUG
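Rat TrxR1, dispensed at 90 nM, was prereduced with 400 uM NADPH (final) for 5 min at ~22 deg C, then incubated with compound 15 min before 400 uM selenite. A first-read NADPH fluorescence drop versus no-compound background flagged substrates.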
TrxR1 inh – blocks rat thioredoxin reductase 1. O89049. recombinant rTrxR1, NADPH fluorescence consumption, selenite substrate. Potency, µM (series often up to 114 µM), hits mostly inhibitors. 1% of 390,000 active. AID 588453; also: nearly all actives have a fitted effect of over 65% in size
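Rat TrxR1 (90 nM in the dispensed reagent) was pre-reduced with 400 uM NADPH for 5 min at room temperature, then incubated with compound for 15 min. After 400 uM selenite was added, NADPH fluorescence (Ex 340/Em 450 nm) was followed for 8 min.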
VDR inh – inhibitors of human vitamin D receptor | P11473 | 0.93% of 400,000 active | Potency, µM, actives largely listed as inhibitors | VDR-SRC2-3 peptide fluorescence polarization, 2 h
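Two reagent solutions held at 4 deg C in the dark were dispensed, compounds pinned at 23 nl, and the mixture incubated 2 h at room temperature. Read-out: fluorescence polarization of VDR–SRC2-3 peptide binding.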
Each line names hits and unclear results; the compound was inactive in the other large screens. Shown are actives, neighbours in structure and some others; about 3.8% of the full set was active somewhere. Calls follow the shape of the dose curve; as a rule, active = well fitted curve in the direction sought with a large enough effect; inconclusive = small, poorly fitted or top-dose-only effect, or another doubt; inactive = no such curve, though single readings can be large; an effect the other way counts as inactive or inconclusive.

CCN1CCN(CCOCCOc2ccccc2-c2ccccc2)CC1	Sfp inh 50.1µM (no result: GLS inhibitor, TrxR1 substrate, TrxR1 inh, VDR inh)
COc1ccc(N2CCN(C(=O)c3ccc4c(c3)NC(=O)C(CSCc3cccc(F)c3)N4)CC2)cc1 (stereo not drawn)	GCN5L2 inh inconclusive, Sfp inh 56.2µM (no result: GLS inhibitor, TrxR1 substrate, TrxR1 inh, VDR inh)
Cc1cc(C2(c3ccc(O)c(C)c3)C(=O)N(C)c3ccc(Br)cc32)ccc1O	none (no result: GCN5L2 inh, Sfp inh)
O=C(NC(=S)Nc1ccc(S(=O)(=O)Nc2nccs2)cc1)c1ccc(F)cc1	TrxR1 inh 22µM
COc1ccc(C(=S)N(C)C)cc1OC	Sfp inh 45µM, VDR inh inconclusive
O=C(NCc1cccc(Cl)c1)c1cnn2c1NC(c1ccco1)CC2C(F)(F)F (stereo not drawn)	TrxR1 inh inconclusive
COc1cccc(/C=C/c2nc(C#N)c(N3CCC(C(N)=O)CC3)o2)c1	GCN5L2 inh inconclusive, TrxR1 inh 79µM (no result: Sfp inh)
Cc1ccc(CNS(=O)(=O)c2ccc([N+](=O)[O-])cc2)cc1	none
Cc1nn(-c2ccccn2)c2c1-c1nc(N3CCOCC3)ncc1CC2	Sfp inh 45µM
Cc1ccc(SCC2=NN(c3nc(C)cc(C)n3)C(=O)C2)cc1	none
COC(=O)c1ccc(-n2c(C)cc(C(=O)CCl)c2C)cc1	TrxR1 inh inconclusive, VDR inh 79.4µM
O=c1oc2c(CN3CCOCC3)c(O)ccc2cc1-c1ccc(Cl)cc1	GCN5L2 inh inconclusive (no result: Sfp inh)
COc1ccccc1-c1cc(Nc2ccn[nH]2)ncn1	GCN5L2 inh inconclusive, VDR inh 45µM (no result: GLS inhibitor, TrxR1 substrate, TrxR1 inh)
CC1CCc2c(sc(NC(=O)c3ccc(-c4ccccc4[N+](=O)[O-])o3)c2C#N)C1 (stereo not drawn)	none
O=C(COc1ccccc1)NCC(=O)NC1CCCCC1	none
CCCSc1nnc(N2C(=O)C(O)=C(C(=O)c3ccco3)C2c2ccccc2F)s1 (stereo not drawn)	Sfp inh 39.8µM, VDR inh inconclusive
CCc1ccc(NC(=O)c2nc(S(=O)(=O)Cc3ccccc3)ncc2Cl)cc1	none (no result: GLS inhibitor, TrxR1 substrate, TrxR1 inh, VDR inh)
CCOc1cc(C=NN2CCCCCC2)ccc1O	GLS inhibitor 11µM (no result: GCN5L2 inh, Sfp inh)
CCOC(=O)C1=C(C)NC(=O)NC1c1cn(-c2ccccc2)nc1-c1ccc(OCC)cc1 (stereo not drawn)	none (no result: Sfp inh)
O=C(N/N=C/c1ccc(N2CCCCC2)o1)c1ccccc1	TrxR1 inh 2.82µM, VDR inh 22.4µM
CN(c1ccccc1N(C)S(=O)(=O)c1ccccc1)S(=O)(=O)c1ccccc1	none (no result: GCN5L2 inh, Sfp inh)
CCOC(=O)c1c(/N=C/c2cc([N+](=O)[O-])ccc2O)sc(C)c1C	Sfp inh 40µM
CCN(Cc1ccccc1)S(=O)(=O)c1ccc(C(=O)N(CCCN(C)C)c2nc3c(F)cccc3s2)cc1	Sfp inh 79µM
COc1ccc2o/c(=N\O)c(C(=O)Nc3ccccc3OC)cc2c1	GCN5L2 inh inconclusive, Sfp inh 50µM
CN(Cc1ccc(Cl)c(Cl)c1)C(=O)c1cccc(S(=O)(=O)N2CCN(Cc3ccccc3)CC2)c1	none (no result: Sfp inh)
CCn1nc(-c2ccccc2C)nc2c(=O)n(C)c(=O)nc1-2	TrxR1 substrate 14.1µM, TrxR1 inh inconclusive, VDR inh inconclusive (no result: GCN5L2 inh, GLS inhibitor, Sfp inh)
COc1ccc(/C=C2\C(=O)NC(=O)c3ccccc32)cc1OC	VDR inh inconclusive (no result: GCN5L2 inh, Sfp inh)
COc1ccc(/C=N\NC(=O)c2ccccc2Br)cc1COc1c(F)c(F)cc(F)c1F	GCN5L2 inh inconclusive
Cc1nc([N+](=O)[O-])c(Sc2nc3ccccc3[nH]2)n1Cc1ccccc1	TrxR1 inh 3.55µM
Cc1c2c(nc3nc4ccccc4n13)CCCC2=O	none (no result: GLS inhibitor, TrxR1 substrate, TrxR1 inh, VDR inh)
COCCn1nnnc1SCC(=O)c1ccccc1	Sfp inh 50µM, TrxR1 inh inconclusive
CCOC(=O)Cc1cnc(NC(=O)CSc2nc3ncnc(N)c3[nH]2)s1	none
CC(C)C(C)(C#N)NC(=O)CSc1nc2scc(-c3ccco3)c2c(=O)n1-c1ccccc1 (stereo not drawn)	Sfp inh 7.94µM
CC(=O)Oc1cc(-c2coc3cc(OC(C)=O)c(OC(C)=O)c(OC(C)=O)c3c2=O)cc(OC(C)=O)c1OC(C)=O	VDR inh 17.8µM (no result: GLS inhibitor, TrxR1 substrate, TrxR1 inh)
COc1ccc2oc(=O)c(C(=O)Nc3ccccc3O)cc2c1	none
CC(C)C[C@@H](CNCC(=O)[C@H](Cc1c[nH]c2ccccc12)NC(=O)c1[nH]cnc1C(=O)N[C@@H](C)CN)NC(=O)c1nc[nH]c1C(=O)N[C@@H](CC(=O)O)C(=O)O	GLS inhibitor 10µM, VDR inh inconclusive (no result: GCN5L2 inh, Sfp inh)
O=C(O)C(Oc1ccc2cc(-c3ccc(Cl)cc3)c(=O)oc2c1)c1ccccc1 (stereo not drawn)	Sfp inh inconclusive, TrxR1 inh 45µM
CN(Cc1ccc(-n2cccn2)cc1)C(=O)c1cnn2c1NC(c1ccco1)CC2C(F)(F)F (stereo not drawn)	Sfp inh 20µM
COc1ccc(C2CC(c3ccccc3)=NN2c2ccc(Cl)c(C(=O)O)c2)cc1 (stereo not drawn)	GCN5L2 inh inconclusive, Sfp inh 56µM
CCOc1cc(/C=C2\CN(CC)C/C(=C\c3ccc(O)c(OCC)c3)C2=O)ccc1O	GLS inhibitor 13µM, TrxR1 inh inconclusive, VDR inh inconclusive
Cc1cc2cc(CN(CCCO)S(=O)(=O)c3cccc4nsnc34)c(=O)[nH]c2cc1C	none
COc1ccc(-c2cc3ccc(O)c(CN4CCC(C)CC4)c3oc2=O)cc1	GCN5L2 inh 28µM (no result: Sfp inh)
COc1ccc(NC(=O)Cc2ccccc2)cn1	none
CN(C)/C=C(\C#N)S(=O)(=O)c1ccccc1	none
COC(=O)C1=C(Nc2ccccc2NC(=O)c2ccccc2C(=O)O)CSC1	Sfp inh 45µM
CC(=O)Nc1ccc(/C=N/Nc2nncc3ccccc23)cc1	GCN5L2 inh inconclusive, GLS inhibitor inconclusive, Sfp inh 89.1µM
COC(=O)[C@H](C)N1C/C=C\COc2c(Cl)cc(Cl)cc2S1(=O)=O	TrxR1 inh inconclusive (no result: Sfp inh)
CC(C)(C)c1ccc(OCC(=O)NNC(=S)NC(=O)c2ccccc2[N+](=O)[O-])c(Br)c1	GLS inhibitor inconclusive, Sfp inh 40µM, TrxR1 inh inconclusive
COc1cccc(C(=O)N2CCN(S(=O)(=O)Cc3ccccc3)CC2)c1	none
NC(C(=O)O)C(O)C(=O)O (stereo not drawn)	none (no result: GCN5L2 inh, GLS inhibitor, TrxR1 substrate, TrxR1 inh, VDR inh)
O=C(Cc1ccc(Cl)cc1)Nc1ccccc1Sc1ccccc1	none
Cc1ccc(S(=O)(=O)/N=C2\CN(C)C(=O)N2C)cc1	none
CCN(C(=O)COc1cc(=O)n(CC)c2ccccc12)c1cc(Cl)ccc1OC	none
COc1ccc(OCC#CCN2CC(C)OC(C)C2)cc1 (stereo not drawn)	Sfp inh inconclusive, TrxR1 inh 16µM
Cc1cccc(NC(=S)N(CCCN2CCCC2)Cc2cccn2Cc2ccc(Cl)cc2)c1	none
CC(C)(C)c1cc(CNC2CS(=O)(=O)C[C@@H]2O)cc(C(C)(C)C)c1O (stereo partly drawn)	TrxR1 inh inconclusive, VDR inh 50µM
CCc1nc(Nc2ccc(O)cc2)c2oc3ccccc3c2n1	GLS inhibitor 4.5µM
CC(=O)Nc1ccc(C2=NNC(=NCC3CCCO3)SC2)cc1 (stereo not drawn)	Sfp inh 39.8µM, VDR inh inconclusive

Compound activity deposited in PubChem BioAssay by National Center for Advancing Translational Sciences (NCATS).
